Laboratory results from PubChem BioAssay (NCI).
About 83,000 compounds went through this panel and 20% of them were active in at least one assay; those are over-represented in the sample as a whole.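 How to read the values: 0–100, growth inhibition (40 = 60% inhibited); 0, no net growth; -100 to 0, cell death (-40 = 40% of starting cells died; -100 = all dead).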 Calls of active or inactive are those of the source. Rule for the calls: active = growth percent below 10; inactive = the rest.

Key:
Experiment in all cases: NCI-60 one-dose screen, 48 h (100 = growth as untreated, 0 = no growth, -100 = all killed)
Details in all cases: 10 µM
DU-145 prostate = tested on: DU-145 prostate
K-562 leukemia = tested on: K-562 leukemia
MDA-MB-231 breast = tested on: MDA-MB-231 breast
RXF 393 renal = tested on: RXF 393 renal
SF-268 CNS = tested on: SF-268 CNS
SF-295 CNS = tested on: SF-295 CNS
SF-539 CNS = tested on: SF-539 CNS
UACC-257 melanoma = tested on: UACC-257 melanoma
M14 melanoma = tested on: M14 melanoma
HCT-15 colon = tested on: HCT-15 colon
HT29 colon = tested on: HT29 colon
SNB-75 CNS = tested on: SNB-75 CNS
SNB-19 CNS = tested on: SNB-19 CNS
U251 CNS = tested on: U251 CNS
PC-3 prostate = tested on: PC-3 prostate
SK-MEL-5 melanoma = tested on: SK-MEL-5 melanoma
UACC-62 melanoma = tested on: UACC-62 melanoma
LOX IMVI melanoma = tested on: LOX IMVI melanoma
SK-MEL-28 melanoma = tested on: SK-MEL-28 melanoma
MALME-3M melanoma = tested on: MALME-3M melanoma

Measured: growth

C#CC(C)(O)[C@@H]1C[C@H](CC(=O)O)C1(C)C (stereo partly drawn)
inactive: DU-145 prostate 112% | K-562 leukemia 118% | MDA-MB-231 breast 113% | RXF 393 renal 134% | SF-268 CNS 105% | SF-295 CNS 103% | SF-539 CNS 99.7% | UACC-257 melanoma 105% | M14 melanoma 105% | HCT-15 colon 104% | HT29 colon 109% | SNB-75 CNS 96% | SNB-19 CNS 98.6% | U251 CNS 109% | PC-3 prostate 105% | SK-MEL-5 melanoma 115% | UACC-62 melanoma 100% | LOX IMVI melanoma 98.1% | SK-MEL-28 melanoma 113%

COc1ccc(C(=O)c2cc3c(OC)c(OC)c(OC)cc3[nH]2)cc1
inactive: DU-145 prostate 81.8% | MDA-MB-231 breast 56.3% | RXF 393 renal 72% | SF-268 CNS 63.5% | SF-295 CNS 143% | SF-539 CNS 66.1% | UACC-257 melanoma 87.8% | M14 melanoma 30.2% | HCT-15 colon 36.1% | HT29 colon 14.2% | SNB-75 CNS 51.9% | SNB-19 CNS 71.9% | U251 CNS 59.8% | SK-MEL-5 melanoma 36.9% | UACC-62 melanoma 36.7% | LOX IMVI melanoma 56.3% | SK-MEL-28 melanoma 65.2%
active: K-562 leukemia 7.74%

CC(C1=C(CN(C(=O)Cc2cn(-c3ccccc3)nc2-c2ccc(Cl)cc2)C(C)C)Cc2ccccc21)c1ccccn1 (stereo not drawn)
inactive: DU-145 prostate 81% | K-562 leukemia 43.4% | MDA-MB-231 breast 60.2% | RXF 393 renal 86.7% | SF-268 CNS 74.5% | SF-295 CNS 75.2% | SF-539 CNS 87.2% | UACC-257 melanoma 67.3% | M14 melanoma 64.7% | HCT-15 colon 54.2% | HT29 colon 32.9% | SNB-75 CNS 80.7% | SNB-19 CNS 76.9% | U251 CNS 67.6% | PC-3 prostate 41.7% | SK-MEL-5 melanoma 46.1% | UACC-62 melanoma 63.6% | LOX IMVI melanoma 69.2% | SK-MEL-28 melanoma 91.9%

Cc1cc(Br)nnc1Br
inactive: DU-145 prostate 121% | K-562 leukemia 99.5% | MDA-MB-231 breast 92.7% | RXF 393 renal 120% | SF-268 CNS 107% | SF-295 CNS 111% | SF-539 CNS 87.9% | UACC-257 melanoma 133% | M14 melanoma 96.8% | HCT-15 colon 102% | HT29 colon 113% | SNB-75 CNS 75.4% | SNB-19 CNS 110% | U251 CNS 112% | PC-3 prostate 110% | SK-MEL-5 melanoma 94.7% | UACC-62 melanoma 111% | LOX IMVI melanoma 108% | SK-MEL-28 melanoma 114%

COc1ccc(-c2nn(-c3cccc(Cl)c3)cc2C=C(C#N)C#N)cc1
inactive: MALME-3M melanoma 17.7% | SF-268 CNS 13.3% | UACC-257 melanoma 38.5% | SNB-19 CNS 16.6% | PC-3 prostate 12.6% | UACC-62 melanoma 11.1% | SK-MEL-28 melanoma 17.2%
active: DU-145 prostate 3.57% | K-562 leukemia -13.2% | MDA-MB-231 breast -40.3% | RXF 393 renal -5.72% | SF-539 CNS 2.34% | M14 melanoma -18% | HT29 colon -14.9% | SNB-75 CNS 3.23% | SK-MEL-5 melanoma 5.8% | LOX IMVI melanoma -66.5%

COC(=O)CC[C@@H](C)[C@H]1CC[C@H]2[C@@H]3CC[C@@H]4C[C@H](O)CC[C@]4(C)[C@H]3C[C@H](O)[C@]12C
inactive: DU-145 prostate 118% | K-562 leukemia 76.4% | MDA-MB-231 breast 120% | RXF 393 renal 110% | SF-268 CNS 95.6% | SF-295 CNS 100% | SF-539 CNS 111% | UACC-257 melanoma 110% | M14 melanoma 102% | HCT-15 colon 92.4% | HT29 colon 89% | SNB-75 CNS 91.4% | SNB-19 CNS 105% | U251 CNS 98.6% | PC-3 prostate 67.7% | SK-MEL-5 melanoma 88.5% | UACC-62 melanoma 87.2% | LOX IMVI melanoma 93.6% | SK-MEL-28 melanoma 118%

O=C(COc1cccc(/C=C2\CSc3ccccc3C2=O)c1)c1ccc(Cl)cc1
inactive: DU-145 prostate 94.9% | MDA-MB-231 breast 68.8% | SF-268 CNS 29.9% | SF-539 CNS 50.6% | SNB-75 CNS 94.6% | SNB-19 CNS 60.8%
active: K-562 leukemia -76.8% | MALME-3M melanoma -61.9% | SF-295 CNS -28.1% | UACC-257 melanoma -47% | M14 melanoma -34.7% | HCT-15 colon -49.7% | HT29 colon -86.3% | U251 CNS -97.9% | PC-3 prostate -39.6% | SK-MEL-5 melanoma -94.4% | UACC-62 melanoma -73.9% | LOX IMVI melanoma -100% | SK-MEL-28 melanoma -81.7%

Nc1nc(Cn2c(-c3nonc3N)nc3ccccc32)nc(N2CCCCC2)n1
inactive: DU-145 prostate 99% | K-562 leukemia 49.3% | MDA-MB-231 breast 84.8% | RXF 393 renal 87.7% | SF-268 CNS 95.6% | SF-295 CNS 96.7% | SF-539 CNS 101% | UACC-257 melanoma 93.1% | M14 melanoma 98.4% | HCT-15 colon 84.8% | HT29 colon 105% | SNB-75 CNS 76.4% | SNB-19 CNS 87% | U251 CNS 96.9% | PC-3 prostate 78% | SK-MEL-5 melanoma 83.2% | UACC-62 melanoma 84.3% | LOX IMVI melanoma 90% | SK-MEL-28 melanoma 95%

CCCCCCCCCCCC[n+]1c(C)cc(N)c2ccccc21
inactive: DU-145 prostate 24.2% | SF-268 CNS 19.6% | SF-539 CNS 16.5% | HCT-15 colon 34.7% | SK-MEL-28 melanoma 29.5%
active: K-562 leukemia -39.5% | MDA-MB-231 breast -3.36% | RXF 393 renal -27.7% | SF-295 CNS -1.01% | UACC-257 melanoma -17.8% | M14 melanoma -33.5% | HT29 colon -8.54% | SNB-75 CNS 3.98% | SNB-19 CNS 9.29% | U251 CNS 8.56% | PC-3 prostate -6.19% | SK-MEL-5 melanoma -96.7% | UACC-62 melanoma -27.8% | LOX IMVI melanoma -74.4%
